# In PubChem BioAssay (Tox21):
# Values without a mark were called inactive. The source made the active and inactive calls. Calls come from the whole dose curve.
# Assay: qHTS assay to identify small molecule agonists of the sonic hedgehog signaling (Shh) pathway (AID 1259368);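 note: NIH/3T3-derived 3T3Gli1-Luc cells carrying a stable Gli1-driven firefly luciferase reporter; nearly all actives have a fitted effect of over 15% in size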
# Conditions: NIH/3T3 Gli1-Luc reporter, luciferase, 24 h; series mostly up to 92.4 µM; activity change: at the top concentration
# Text: National Center for Advancing Translational Sciences [NCATS]
# NIH Chemical Genomics Center [NCGC]
# U.S. Environmental Protection Agency [EPA]
# National Institutes of Environmental Health Sciences [NIEHS]
# National Toxicology Program [NTP]
# The sonic hedgehog (Shh) pathway is essential for normal embryonic development. Dysregulation of the Shh pathway can cause severe developmental defects in organs. Therefore chemicals that interfere with the pathway are potential developmental toxicants. A cell line designated 3T3Gli1-Luc (DMB/OARSA/CFSAN/FDA, Laurel, MD), a NIH/3T3 derived clone containing stably integrated Gli1-Luc reporter is used to detect chemical interference of the Shh pathway, by changes in the expression of the firefly Luc gene under the control of the Gli1 transcriptional response element. This cell line was used to screen Tox21 libraries for identifying and prioritizing the potential developmental toxicants that interfere Shh pathway.
# 3T3 Gli1-Luc cells were dispensed at 2,000 per well in 5uL of culture medium into white solid bottom 1536-well plates (Greiner Bio-One, Monroe, NC) using a Multidrop Combi (Thermo Scientific, Waltham, MA) dispenser. The assay plates were incubated at 37 C and 5% CO2 for 4hr, and then 23nL of compounds dissolved in DMSO and positive control were transferred using a Pintool station (Wako, San Diego, CA). The assay plates were incubated at 37C and 5% CO2 for 24hr. For luciferase read, 4uL of Amplite Luciferase reporter gene assay reagent (AAT Bioquest, Inc. Sunnyvale, CA) was added to each well of the assay plates using Flying Reagent Dispenser (FRD, Aurora Discovery, San Diego, CA) and incubated at room temperature for 30min. The luminescence signal was measured using a ViewLux plate reader (Perkin Elmer, Shelton, CT).
# % is set by controls: 0 for no effect and ±100 for the full control effect.
SMILES,activity change,Potency
CCCCC(CC)COP(=O)(O)O (stereo not given),-0.39%,–
O=C1C(=O)c2ccccc2C(O)=C1C1CCC(c2ccc(Cl)cc2)CC1 (stereo not given),"-2.86% [at 42.5 µM, hits give high values]",–
CCOc1ccc(Cc2nccc3cc(OCC)c(OCC)cc23)cc1OCC,"0.916% [at 42.5 µM, hits give high values]",–
CC(C)COCC(CN(Cc1ccccc1)c1ccccc1)N1CCCC1 (stereo not given),"-4.94% [at 42.5 µM, hits give high values]",–
O=C1NC(=O)c2cc([N+](=O)[O-])ccc21,-3.62%,–
CCOC(=O)c1ccccc1C(=C1C=C(Br)C(=O)C(Br)=C1)c1cc(Br)c(O)c(Br)c1,"-2.73% [at 42.5 µM, hits give high values]",–
O=C(OC(=O)c1ccccc1)c1ccccc1,-1.62%,–
Clc1cc(Cl)nc(Cl)n1,-1.2%,–
O=C(CCCN1CC=C(n2c(=O)[nH]c3ccccc32)CC1)c1ccc(F)cc1,"-0.0621% [at 42.5 µM, hits give high values]",–
Cc1cc(O)c(C)c(C)c1O,"0.558% [at 42.5 µM, hits give high values]",–
O=C(OCC(O)CO)c1ccccc1Nc1ccnc2cc(Cl)ccc12 (stereo not given),"-2.15% [at 42.5 µM, hits give high values]",–
CN1C(=O)c2ccccc2C1=O,-5.28%,–
CC(=O)Nc1ccc(C)cc1C,-0.258%,–
CCOC(=O)[C@H](CCc1ccccc1)N[C@@H](C)C(=O)N(CC(=O)O)C1Cc2ccccc2C1,"0.584% [at 42.5 µM, hits give high values]",–
CCn1cc(C(=O)O)c(=O)c2cc(F)c(N3CCNCC3)cc21,"-0.0759% [at 42.5 µM, hits give high values]",–
CC(CO)CO,-1.15%,–
OC(CCN1CCCC1)(c1ccccc1)C1CCCCC1 (stereo not given),"-2.59% [at 42.5 µM, hits give high values]",–
CCC(C)(C)OC,-1.28%,–
CCCCN1CCCC1C(=O)Nc1c(C)cc(C)cc1C (stereo not given),"2.45% [at 42.5 µM, hits give high values]",–
CC(C)C(O)(c1ccc(OC(F)(F)F)cc1)c1cncnc1 (stereo not given),1.87%,–

SMILES,activity change,Potency
CCOC(=O)/C=C/C(=O)OCC,-0.248%,–
C=C(C)CCCC(C)CCO (stereo not given),0.186%,–
CCN(CC)CCNC(=O)COc1ccc(OC)cc1,"-0.0902% [at 42.5 µM, hits give high values]",–
CC(=O)OCC[N+](C)(C)C,"2.72% [at 42.5 µM, hits give high values]",–
COC(=O)CCS,-0.0403%,–
CCC(=O)OC,-1.32%,–
CC(C)C=O,0.0032%,–
CC(C)=CCC/C(C)=C/CC/C(C)=C/CCC(=O)OC/C=C(\C)CCC=C(C)C,"-0.344% [at 42.5 µM, hits give high values]",–
C1C[C@@H]2[C@H]3CC[C@H](C3)[C@@H]2C1,1.01%,–
CC(=O)Nc1cc(S(=O)(=O)O)cc2cc(S(=O)(=O)O)c(N=Nc3ccccc3)c(O)c12,-1.56%,–
CN1CCCC(n2nc(Cc3ccc(Cl)cc3)c3ccccc3c2=O)CC1 (stereo not given),"-4.18% [at 42.5 µM, hits give high values]",–
CC1=C(CC=O)C(C)(C)CCC1,0.0029%,–
CC(=O)Oc1ccc([N+](=O)[O-])cc1CCl,0.245%,–
CC1=Nc2ccc3ccccc3c2C1(C)C,0.229%,–
O=C(O)CCc1nc(-c2ccccc2)c(-c2ccccc2)o1,"-0.0746% [at 42.5 µM, hits give high values]",–
c1ccc2c(c1)CCc1ccccc1N2,–,inactive
CCCC(=O)C(=O)O,-1.22%,–
c1ccc(C[n+]2cccc3ccccc32)cc1,-1.77%,–
CN1CC(=O)N2[C@H](c3ccc4c(c3)OCO4)c3[nH]c4ccccc4c3C[C@@H]2C1=O,"0.0278% [at 42.5 µM, hits give high values]",–
O=c1[nH]ncc2ccccc12,1.73%,–
